Reference: PubChem BioAssay (NCATS)
Records with an inconclusive call do not appear. A number with no mark means an inactive call. The source made the active and inactive calls. Calls come from the whole dose curve.

experiment: Cytotoxicity counterscreen for inhibitors of SARS-CoV-2 cell entry (AID 1645845); settings: cell viability (SARS-CoV-2 entry assay cells); series mostly up to 57.1 µM; activity change, negative = cytotoxicity: at the top concentration; note: nearly all actives have a fitted effect of over 50% in size
How it was run: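 Expi293F/hACE2 cells seeded overnight; cpd pin-transferred in DMSO, 1 h preincubation, + media, 48 h 37 C 5% CO2; ATPLite 1step luminescence; normalized to cells and no cells.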
% is set by controls: 0 for no effect and ±100 for the full control effect; potency is the fitted concentration of half-maximal effect.

With `CN1C(=O)c2sccc2N(C)c2nc(Nc3ccc(S(N)(=O)=O)cc3)ncc21` as the compound, how does the “activity change, negative = cytotoxicity” value read?
The value was -18.7%.

Which “activity change, negative = cytotoxicity” value does the source give for `O=C(NOCCO)c1cc(CN2OCCCC2=O)c(F)c(F)c1Nc1ccc(I)cc1F` here?
Its value is -9.84%.

For `C=CC(=O)Nc1cccc(Nc2nc(Nc3ccc(N4CCN(C(C)=O)CC4)cc3OC)ncc2C(F)(F)F)c1`, which Potency is on record?
The Potency was 31.6 µM (active).

With `Cc1ncc(NC(=O)c2cccc(C(F)(F)F)c2)cc1-c1cnc(OC2CCOCC2)c(N2CCOCC2)c1` as the compound, how does the “activity change, negative = cytotoxicity” value read?
The value was -15.9%.

Which “outcome” value does the source give for `O=C(O)CC(C(=O)O)n1c(O)c(C2=c3cc(Br)ccc3=NC2=O)sc1=S` (stereo not given) here?
The value was “inactive”.

For `Cc1c(CN2CCN(C(=O)[C@H](C)O)CC2)sc2c(N3CCOCC3)nc(-c3cnc(N)nc3)nc12`, which “activity change, negative = cytotoxicity” value is on record?
Its value is -13.8%.

Which Potency does the source give for `Cc1cn(CCN2CCN(c3ccccc3-c3cc(C#N)cc(C(=O)NCCCN4CCCC4)c3)CC2)c2ccccc12` here?
Its Potency is 35.5 µM (active).

Which “outcome” value does the source give for `O=C(C[C@@H]1C/C=C\CCC(=O)O[C@H](c2ccccc2)CNC1=O)NCc1ccc(Cl)cc1` here?
Its value is “inactive”.

With `C[C@@H](O)[C@@H]1NC(=O)[C@H](CCCCN)NC(=O)[C@@H](Cc2c[nH]c3ccccc23)NC(=O)[C@H](Cc2ccccc2)NC(=O)[C@@H](NC(=O)[C@H](N)Cc2ccccc2)CSSC[C@@H](C(=O)N[C@H](CO)[C@@H](C)O)NC1=O` as the compound, how does the “outcome” value read?
Its value is “inactive [at 27.1 µM]”.

For `Nc1nccc(-c2c(-c3ccc(F)cc3)ncn2C2CCN(Cc3ccon3)CC2)n1`, which “activity change, negative = cytotoxicity” value is on record?
The value was 1.37%.

Which “activity change, negative = cytotoxicity” value does the source give for `Cc1nnn(C)c1-c1cnc2c3ccc(C(C)(C)O)cc3n([C@H](c3ccccc3)C3CCOCC3)c2c1` here?
The value was -14.2%.

For `CSC[C@H]1CN(Cc2c[nH]c3c(N)ncnc23)C[C@@H]1O`, which “activity change, negative = cytotoxicity” value is on record?
Its value is -5.66%.

Which “outcome” value does the source give for `C[C@@H]1[C@H](O)[C@@H](C)/C=C/C=C/C=C/C=C/C=C/C=C/C=C/[C@H](O[C@@H]2O[C@H](C)[C@@H](O)[C@H](N)[C@@H]2O)C[C@@H]2O[C@](O)(C[C@@H](O)C[C@@H](O)[C@H](O)CC[C@@H](O)C[C@@H](O)CC(=O)O[C@H]1C)C[C@H](O)[C@H]2C(=O)O` here?
The value was “inactive”.

With `COc1cc(N2CCN(C)CC2)ccc1Nc1ncc2c(n1)N(C)c1ccccc1C(=O)N2` as the compound, how does the “outcome” value read?
The value was “inactive”.

For `CN(C)c1cc(NC(=O)CNC(C)(C)C)c(O)c2c1C[C@H]1C[C@H]3[C@H](N(C)C)C(=O)C(C(N)=O)=C(O)[C@]3(O)C(=O)C1=C2O`, which “activity change, negative = cytotoxicity” value is on record?
The value was -0.326%.

For `CCOC(=O)C1=CCCCC1S(=O)(=O)Nc1ccc(F)cc1Cl` (stereo not given), which “activity change, negative = cytotoxicity” value is on record?
The value was -24.4%.

For `Cn1nccc1Nc1nccc(-c2cc3c(s2)C(C)(C)N(CCN2CCOCC2)C3=O)n1`, which “outcome” value is on record?
The value was “inactive”.

For `CC(C)NCCCn1c(Sc2cc(Cl)cc(Cl)c2)nc2c(N)ncnc21`, which “outcome” value is on record?
The value was “inactive”.

Which “activity change, negative = cytotoxicity” value does the source give for `COCC(=O)NC/C=C/c1ccc2ncnc(Nc3ccc(Oc4ccc(C)nc4)c(C)c3)c2c1` here?
Its value is -11.9%.

Which “activity change, negative = cytotoxicity” value does the source give for `Cc1c(NC(=O)OCC2COCCN2)cn2ncnc(Nc3ccc4c(cnn4Cc4cccc(F)c4)c3)c12` (stereo not given) here?
The value was -19.4%.

For `CC1CCC(n2c3cnccc3c3cnc(Nc4ccc5c(n4)CCN(C(=O)CO)C5)nc32)CC1` (stereo not given), which activity change, negative = cytotoxicity is on record?
Its activity change, negative = cytotoxicity is 4.82% [at 11.3 µM].

Which Potency does the source give for `C1=C/COCc2cc(ccc2OCCN2CCCC2)Nc2nccc(n2)-c2cccc(c2)COC/1` here?
Its Potency is 7.08 µM (active).

For `C[C@@H](Nc1ncnc2[nH]c(-c3ccc(O)cc3)cc12)c1ccccc1`, which “activity change, negative = cytotoxicity” value is on record?
Its value is 3.13%.

With `COc1cc(N2CCC(N)CC2)ccc1Nc1ncc(Cl)c(-c2c[nH]c3ccccc23)n1` as the compound, how does the Potency read?
The Potency was 31.6 µM (active).

For `CCC[C@H](NC(=O)/C(C#N)=C/c1cccc(Br)n1)c1ccccc1`, which Potency is on record?
The Potency was 20 µM (active).

With `CN1CCN(c2nc(C3=C(c4c[nH]c5ccccc45)C(=O)NC3=O)c3ccccc3n2)CC1` as the compound, how does the “outcome” value read?
The value was “inactive”.

Which “outcome” value does the source give for `Cc1c(Cl)cccc1S(=O)(=O)Nc1nc(CCN2CCOCC2=O)cs1` here?
The value was “inactive”.

Which “activity change, negative = cytotoxicity” value does the source give for `CC#CC(=O)N1CCC[C@H]1c1nc(-c2ccc(C(=O)Nc3ccccn3)cc2)c2c(N)nccn12` here?
The value was 2.05% [at 27.1 µM].

Which “outcome” value does the source give for `O=C(O)c1ccc(O)c2ncccc12` here?
The value was “inactive”.

With `Nc1n[n+]([O-])c2ccccc2[n+]1[O-]` as the compound, how does the “outcome” value read?
Its value is “inactive”.

For `N#Cc1ccnc(N2C(=O)CC[C@H]2C(=O)N(c2cncc(F)c2)[C@H](C(=O)NC2CC(F)(F)C2)c2ccccc2Cl)c1`, which “outcome” value is on record?
The value was “inactive”.

With `CN(C)Cc1cccc(N=C(c2ccccc2)c2c(O)[nH]c3cc(C(N)=O)ccc23)c1` as the compound, how does the “activity change, negative = cytotoxicity” value read?
Its value is -1.23%.

With `CC[C@H](NC(=O)[C@H](C)NC)C(=O)N1C[C@@H](O)C[C@H]1Cc1c(-c2[nH]c3cc(F)ccc3c2C[C@@H]2C[C@H](O)CN2C(=O)[C@H](CC)NC(=O)[C@H](C)NC)[nH]c2cc(F)ccc12` as the compound, how does the “activity change, negative = cytotoxicity” value read?
Its value is -22.9%.

With `COc1cc(N2CCC(N3CCN(C)CC3)CC2)ccc1Nc1ncnc(Nc2ccccc2S(=O)(=O)C(C)C)n1` as the compound, how does the “activity change, negative = cytotoxicity” value read?
Its value is -5.36%.

With `O=C(CCl)Nc1cccc(NC2=NS(=O)(=O)c3ccccc32)c1` as the compound, how does the “outcome” value read?
The value was “inactive”.

Which “outcome” value does the source give for `CC1Oc2cc(cnc2N)-c2c(nn(C)c2C#N)CN(C)C(=O)c2ccc(F)cc21` (stereo not given) here?
Its value is “inactive”.

For `Cc1cc(C)c(CNC(=O)c2cc(-c3ccc(CN4CCOCC4)cc3)cc3c2cnn3C2CCCC2)c(=O)[nH]1`, which “activity change, negative = cytotoxicity” value is on record?
Its value is 4.72%.

For `COc1cc2c3c(n(CCCN4CCOCC4)c(=O)c2cc1OC)-c1cc2c(cc1C3=O)OCO2`, which “activity change, negative = cytotoxicity” value is on record?
Its value is -29.9%.

Which “activity change, negative = cytotoxicity” value does the source give for `Cc1ccc2cc(-c3c(C)ccc(C(=O)c4c(-c5ccccc5)n(C)n(-c5ccccc5)c4=O)c3N)ccc2n1` here?
Its value is -4.8%.

For `Cn1cc(/C=C/C(=O)c2cccc(F)c2)cc1/C=C/C(=O)NO`, which “outcome” value is on record?
The value was “inactive”.
